According to PubChem BioAssay (NCATS):
Several values for one entry are separate records, joined by “and”; a condition that tells them apart may be missing. Equal entries are not always repeated. A number with no mark means an inactive call. Records with an inconclusive call do not appear. Entries that show only a call come without a potency. Activity calls are given as the source filed them. Unless noted, calls come from the whole dose curve; as a rule, active = well fitted curve in the direction sought with a large enough effect; inconclusive = small, poorly fitted or top-dose-only effect, or another doubt; inactive = no such curve, though single readings can be large; an effect the other way counts as inactive or inconclusive.

Legend:
[1] = Cell Viability - Renal Proximal Tubule (AID 545); conditions: renal proximal tubule cells viability, at 91.7 µM (top of the series);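 note: cells exposed to compound for 40 hours; nearly all actives have a fitted effect of over 40% in size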
In short: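 Cytotoxicity is scored as a concentration-dependent drop in cellular ATP in primary rat renal proximal tubule cells exposed for 40 hr. AC50 derives from Hill modelling.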

[2] = Cellular Toxicity (caspase-3) HUV-EC-C (AID 656)
In short: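 Read-out: luminescence proportional to caspase 3/7 activity, measured 20 min after adding Caspase-Glo 3/7 reagent. Cells (HUV-EC-C) had received compound for 16 hr at 37°C. Increases relative to DMSO and 100 uM tamoxifen gave concentration-response AC50 values.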

[3] = Cellular Toxicity (caspase-3) BJ (AID 658)
In short: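 qHTS, BJ fibroblasts, 1000 cells/well; 5 hr preincubation, 16 hr compound, 37 °C; Caspase-Glo 3/7 reagent, 1 hr RT; luminescence. DMSO = 0%, 10 uM staurosporine = 100%. Hill-equation AC50.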

[4] = Cellular Toxicity (caspase-3) SK-N-SH (AID 661)
In short: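 Cells were seeded and incubated 5 hr at 37 °C, dosed with compound over a concentration range for 16 hr, then given Caspase-Glo 3/7 reagent for 1 hr at room temperature before luminescence reading.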

[5] = Cellular Toxicity (caspase-3) H-4-II-E (AID 663);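 note: cells exposed to compound for 16 hr before readout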
In short: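 H-4-II-E rat hepatoma, 1500 cells/well, 5 hr settle at 37 °C; compound 16 hr, 37 °C, complete medium; Caspase-Glo 3/7, 20 min RT; luminescence. DMSO = 0%, 100 uM tamoxifen = 100%; Hill-equation AC50.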

[6] = Cellular Toxicity (caspase-3) NIH 3T3 (AID 666);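 note: caspase signal read after 16 h compound exposure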
In short: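 Cells were plated at 1000 per well and incubated 5 hr at 37°C, then compound was added for 16 hr. Caspase-Glo 3/7 reagent followed for 20 min at room temperature before luminescence was read.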

[7] = Cellular Toxicity (caspase-3) Renal Proximal Tubule (AID 667); conditions: renal proximal tubule cells, at 91.7 µM (top of the series);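 note: cells exposed to compound for 16 hours at 37 °C before detection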
In short: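 In qHTS format, rat primary proximal tubule cells seeded at 1000 per well are exposed to compounds for 16 hours at 37 °C. An increase in Caspase-Glo 3/7 luminescence indicates caspase activation.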

[8] = Cell Viability - LYMP1-002 - Assay at 16 hr (AID 948); note: potency is the fitted concentration of half-maximal effect
In short: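 Acute cytotoxicity is scored as a concentration-dependent fall in intracellular ATP in a human lymphoblastoid line (LYMP1-002) after 16 hr compound exposure at 37 C, measured by luciferase luminescence.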

[9] = MultiTox-Fluor Cytotoxicity Assay - LYMP1-002 - Dead Cells (AID 960); note: nearly all actives have a fitted effect of over 60% in size; note: potency is the fitted concentration of half-maximal effect
In short: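 Cells were plated, rested 5 hr, then treated with compound dilution series for 16 hr at 37 C. After adding substrate reagent and 60 min at room temperature, dead-cell protease fluorescence gave concentration-response curves fitted by the Hill equation.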

[10] = MultiTox-Fluor Cytotoxicity Assay - LYMP1-003 - Live Cells (AID 962); note: potency is the fitted concentration of half-maximal effect
In short: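 Acute cytotoxicity is scored as a drop in live-cell protease activity in human lymphoblastoid LYMP1-003 cells after 16 hr compound exposure at 37 C. AC50 values come from Hill-equation modelling of concentration-response data.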

[11] = Cell Viability - LYMP1-003 - Assay at 24 hr (AID 963); note: potency is the fitted concentration of half-maximal effect
In short: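 Cytotoxicity is scored as a concentration-dependent fall in ATP-linked luciferase signal in human lymphoblastoid LYMP1-003 cells treated 24 hr at 37 C in complete culture medium.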

[12] = Cell Viability - LYMP2-025 (AID 976); note: potency is the fitted concentration of half-maximal effect
In short: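 Acute cytotoxicity is scored as a concentration-dependent fall in intracellular ATP, measured by luciferase luminescence, in human lymphoblastoid LYMP2-025 cells exposed to compound for 24 hours at 37 C. AC50 values come from standard Hill fits.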

[13] = Cell Viability - LYMP2-010 (AID 981); note: nearly all actives have a fitted effect of over 55% in size; note: potency is the fitted concentration of half-maximal effect
In short: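 Steps: seed 2500 LYMP2-010 cells per well; incubate 5 hr at 37 C; add compound; incubate 24 hr at 37 C; add CellTiter-Glo, wait 30 min at room temperature; read luminescence. Concentration-response fitted to Hill equation for AC50.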

[14] = Cell Viability - LYMP2-018 (AID 985);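 note: compound exposure lasted 24 hr at 37 °C; nearly all actives have a fitted effect of over 50% in size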; note: potency is the fitted concentration of half-maximal effect
In short: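 Seed 2500 lymphoblastoid cells per well, incubate 5 hr at 37 C, add compound and incubate 24 hr at 37 C, add CellTiter-Glo, wait 30 min at room temperature, then read luminescence.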

[15] = Cell Viability - LYMP2-020 (AID 986); note: nearly all actives have a fitted effect of over 55% in size; note: potency is the fitted concentration of half-maximal effect
In short: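 Seed 2500 cells per well and incubate 5 hr at 37 C. Add compounds at a concentration series and incubate 24 hr at 37 C. Add CellTiter-Glo, wait 30 min at RT, read luminescence, and fit a Hill curve for AC50.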

[16] = molecular target: Peroxisome proliferator-activated receptor alpha (Homo sapiens) (UniProt Q07869); experiment: qHTS assay for small molecule agonists of the peroxisome proliferator-activated receptor alpha (PPARalpha) signaling pathway (AID 651778); conditions: PathHunter PPARalpha complementation, chemiluminescence, 6 h; active compounds read high
In short: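 Enzyme-fragment complementation assay in which ligand-bound PPARalpha translocates and forms an active enzyme that generates chemiluminescence. Cells were plated overnight, exposed to compound for 6 hr at 37 C, and then given detection reagent for 60 min at room temperature.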

[17] = qHTS assay for small molecule agonists of the antioxidant response element (ARE) signaling pathway measured by Nrf2-dependant transcriptional activity - cell viability counter screen (AID 720653; active = well fitted curve in the direction sought with a large enough effect in the repeat runs; an effect the other way counts as inactive or inconclusive); conditions: ARE-bla HepG2 viability, CellTiter-Glo ATP luminescence, 16 h; active compounds read low
In short: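 ARE-bla HepG2 cells treated with compounds for 16 h at 37C; this counter screen measures viability as intracellular ATP by CellTiter-Glo luminescence after 30 min at room temperature.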

[18] = qHTS assay for cell viability of HEK293 cells (AID 743288); conditions: ATP luminescence (CellTiter-Glo), 18 h; max response: active compounds read low; note: nearly all actives have a fitted effect of over 50% in size; note: potency is the fitted concentration of half-maximal effect
In short: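 Quantitative high-throughput screen: compounds were pinned onto parental HEK293 cells (2,000 per well) after a minimum 5 h settling at 37 C, incubated 18 h at 37 C, and intracellular ATP measured by luciferase luminescence.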

[19] = qHTS assay for cell viability of the p53RE-bla HCT-116 cell line (AID 743292); note: nearly all actives have a fitted effect of over 55% in size
In short: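 Readout: CellTiter-Glo luminescence after 30 min RT. Treatment: compounds in DMSO, 16 h, 37 C. Cells: CellSensor p53RE-bla HCT-116, 4,000/well, preincubated 5 h.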

[20] = molecular target: Alpha-galactosidase (Coffea arabica) (UniProt Q42656); experiment: Counterscreen for Glucocerebrosidase Inhibitors: qHTS Assay for Coffee Bean alpha-Galactosidase at pH 5.9 (AID 998)
In short: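 Enzyme 2 nM + cpd (0.7 nM–77 uM titration) + 4-MU-alpha-Gal 80 uM, pH 5.9 citrate/Tween-20, RT 20 min, NaOH/glycine stop pH 10, fluor 365/440. Normalized to no-enzyme and full-activity controls; Hill-fit AC50.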

[21] = primary cells of rat origin unless noted
[22] = primary cells freshly taken from rat, solvent-only wells 0%, staurosporine 100% unless noted

Chain of Peroxisome proliferator-activated receptor alpha (Homo sapiens) (Q07869 whole entry, looked up, the tested form may be a part): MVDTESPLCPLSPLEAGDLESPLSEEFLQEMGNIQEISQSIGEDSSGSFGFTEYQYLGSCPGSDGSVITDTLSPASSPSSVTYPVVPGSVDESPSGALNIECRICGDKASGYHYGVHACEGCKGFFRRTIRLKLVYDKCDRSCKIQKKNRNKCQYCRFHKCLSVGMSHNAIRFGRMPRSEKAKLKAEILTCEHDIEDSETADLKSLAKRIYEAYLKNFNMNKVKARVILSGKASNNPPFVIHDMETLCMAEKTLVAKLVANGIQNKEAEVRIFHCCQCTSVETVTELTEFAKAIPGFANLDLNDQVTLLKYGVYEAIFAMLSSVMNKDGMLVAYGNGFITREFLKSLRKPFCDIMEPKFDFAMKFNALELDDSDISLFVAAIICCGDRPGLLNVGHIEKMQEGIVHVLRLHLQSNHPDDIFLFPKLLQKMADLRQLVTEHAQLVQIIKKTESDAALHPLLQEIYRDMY
Chain of Alpha-galactosidase (Coffea arabica) (Q42656 whole entry, looked up): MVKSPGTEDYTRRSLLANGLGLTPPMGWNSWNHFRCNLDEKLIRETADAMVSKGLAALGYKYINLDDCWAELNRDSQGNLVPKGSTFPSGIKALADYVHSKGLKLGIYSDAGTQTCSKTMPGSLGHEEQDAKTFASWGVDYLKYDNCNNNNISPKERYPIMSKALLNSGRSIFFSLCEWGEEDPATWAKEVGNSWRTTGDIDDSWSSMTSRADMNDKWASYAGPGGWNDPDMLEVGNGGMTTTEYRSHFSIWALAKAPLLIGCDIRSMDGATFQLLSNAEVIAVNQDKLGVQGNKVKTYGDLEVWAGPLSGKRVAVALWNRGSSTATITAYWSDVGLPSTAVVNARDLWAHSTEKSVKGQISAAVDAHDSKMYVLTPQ

## C=CCc1ccc(OC)cc1
[1]; [21]
  activity change, negative = cytotoxicity: -9.51% [at 91.7 µM]
[2]
  outcome: inactive
[3]
  outcome: inactive
[4]
  outcome: inactive
[5]
  outcome: inactive
[6]
  outcome: inactive
[7]; [22]
  caspase-3 activation: 1.25% [at 91.7 µM]
[8]
  Potency: inactive
[9]
  Potency: inactive
[10]
  Potency: inactive
[11]
  Potency: inactive
[12]
  Potency: inactive
[13]
  Potency: inactive
[14]
  Potency: inactive
[15]
  Potency: inactive
[16]
  max response: 0.294%
[17]
  max response: 2.85%
[18]
  max response: 2.04%
[19]
  Potency: inactive

## CC[C@@]1(c2ccc(N)cc2)CCC(=O)NC1=O
[20]
  outcome: inactive

## COc1ccc2c(c1OC)C(=O)O[C@H]2[C@H]1c2cc3c(cc2CCN1C)OCO3
[20]
  outcome: inactive

## NC[C@H](O)c1ccc(O)cc1
[20]
  outcome: inactive

## C[N+]1(C)[C@@H]2CC[C@H]1CC(OC(=O)[C@@H](CO)c1ccccc1)C2 (stereo not given in full)
[20]
  outcome: inactive

## C[C@H](NC(C)(C)C)C(=O)c1cccc(Cl)c1
[20]
  outcome: inactive

## CN1CC[C@]2(C)c3cc(O)ccc3N(C)[C@@H]12
[20]
  outcome: inactive

## COc1ccc(OC)c([C@H](O)[C@H](C)N)c1
[20]
  outcome: inactive

## C[C@]12CC[C@H](O)C[C@@H]1CC[C@H]1[C@H]2CC[C@]2(C)C(=O)CC[C@@H]12
[20]
  outcome: inactive

## CS(=N)(=O)CC[C@@H](N)C(=O)O (stereo not given in full)
[20]
  outcome: inactive

## CC(C)N(CC[C@@](C(N)=O)(c1ccccc1)c1ccccn1)C(C)C
[20]
  outcome: inactive

## CNC(=O)N(C)c1nnc(C(C)(C)C)s1
[16]
  max response: -3.93%
[17]
  max response: 4.89%
[18]
  max response: -3.03%
[19]
  Potency: inactive

## CC[C@H]1C(=O)OC[C@H]1Cc1cncn1C
[20]
  outcome: inactive

## O=C1C(Cl)=C(Cl)C(=O)C(Cl)=C1Cl
[1]; [21]
  activity change, negative = cytotoxicity: -104% (active)
[2]
  outcome: inactive
[3]
  outcome: inactive
[4]
  outcome: inactive
[5]
  outcome: inactive
[6]
  outcome: inactive
[7]; [22]
  caspase-3 activation: -16.1%
[8]
  Potency: 31.6 µM (active)
[9]
  Potency: 15.8 µM (active)
[10]
  Potency: 50.1 µM (active)
[11]
  Potency: 31.6 µM (active)
[12]
  Potency: 50.1 µM (active)
[13]
  Potency: 12.6 µM (active)
[14]
  Potency: 39.8 µM (active)
[15]
  Potency: 12.6 µM (active)
[16]
  max response: -6.11%
[18]
  Potency: 39.8 µM (active)

## O=C(O)COc1ccc(Cl)cc1Cl
[1]
  activity change, negative = cytotoxicity: -12.8%
[1]; primary cells of rat origin
  activity change, negative = cytotoxicity: -15.7%
[2]
  outcome: inactive
[3]
  outcome: inactive
[4]
  outcome: inactive
[5]
  outcome: inactive
[6]
  outcome: inactive
[7]
  caspase-3 activation: 4.86%
[7]; primary cells freshly taken from rat, solvent-only wells 0%, staurosporine 100%
  caspase-3 activation: 3.32%
[8]
  Potency: inactive
[9]
  Potency: inactive
[10]
  Potency: inactive
[11]
  Potency: inactive
[12]
  Potency: inactive
[13]
  Potency: inactive
[14]
  Potency: inactive
[15]
  Potency: inactive
[16]
  max response: 0.368% [middle of 4 runs]
[17]
  max response: -0.488% [middle of 4 runs]
[18]
  max response: 0.426% [middle of 4 runs]
[19]
  Potency: inactive

## CCNc1nc(Cl)nc(NC(C)C)n1
[1]; [21]
  activity change, negative = cytotoxicity: -6.93% [at 91.7 µM]
[2]
  outcome: inactive
[3]
  outcome: inactive
[4]
  outcome: inactive
[5]
  outcome: inactive
[6]
  outcome: inactive
[7]; [22]
  caspase-3 activation: -3.87% [at 91.7 µM]
[8]
  Potency: inactive
[9]
  Potency: inactive
[10]
  Potency: inactive
[11]
  Potency: inactive
[12]
  Potency: inactive
[13]
  Potency: inactive
[14]
  Potency: inactive
[15]
  Potency: inactive
[16]
  max response: 3.27% and 0.807%
[17]
  max response: 5.56% and -9%
[18]
  max response: 2.61% and -2.5%
[19]
  Potency: inactive

## CCCCCCCCCc1ccc(O)cc1
[1]; [21]
  activity change, negative = cytotoxicity: -80.8% (active)
[2]
  outcome: inactive
[3]
  outcome: inactive
[4]
  outcome: inactive
[5]
  outcome: inactive
[6]
  outcome: inactive
[7]; [22]
  caspase-3 activation: 172% (active)
[8]
  Potency: inactive
[9]
  Potency: 25.1 µM (active)
[10]
  Potency: inactive
[11]
  Potency: inactive
[12]
  Potency: inactive
[13]
  Potency: inactive
[14]
  Potency: inactive
[15]
  Potency: inactive
[16]
  max response: 6.94% and 6.09%
[17]
  max response: -6.51% and -5.9%
[18]
  max response: -7.88%
[19]
  Potency: inactive
